Hits are enriched below; roughly 4.3% of the tested compounds scored in any of these assays.
Wnt act: activators of Wnt/beta-catenin signaling. Wnt/beta-catenin reporter cell assay, activator, plate reader. activation, % at 9.35 µM. 300,000 tested, 1.2% active; in the data active = activation above about 30%, passing the limit was not always enough; inconclusive = no clear call, values can overlap the other calls;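 also: 0% = neutral control wells and 100% = positive control wells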
FGF22 binding: binders of recombinant human FGF22 by thermal shift | activity (Tm shift, normalised), % at 9.99 µM | 340,000 tested, 1.5% active | AID 651658 | Q9HCT0 | SYPRO orange fluorescence; percent of sucrose octasulfate shift, DMSO zero;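 active = mean Tm shift, scaled 0 neutral to 100 positive control, at about 1.3% or above, every replicate too, limit read from the data; inconclusive = no clear call, values can overlap the other calls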
Target sequence (Q9HCT0 whole entry, looked up): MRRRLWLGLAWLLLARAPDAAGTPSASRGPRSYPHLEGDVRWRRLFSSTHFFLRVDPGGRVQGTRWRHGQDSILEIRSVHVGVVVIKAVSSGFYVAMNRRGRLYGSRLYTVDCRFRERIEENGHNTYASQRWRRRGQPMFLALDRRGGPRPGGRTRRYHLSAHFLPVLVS
esBAF inh: blocks esBAF chromatin remodeling in mouse ES cells | 350,000 tested, 2% active | AID 602393 | reporter increase, % at 12.5 µM | Bmi1-luciferase knock-in reporter, 24 h; 100% = twice the neutral-well signal; in the data active = activation above about 40%; inconclusive = no clear call, values can overlap the other calls;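 also: 0% = median of the plate's neutral control wells and 100% = double that signal; a rise in the Bmi1 reporter signal indicates esBAF inhibition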
MITF act: increases MITF-driven TRPM1 promoter luciferase signal. SK-MEL-5 TRPM1-promoter luciferase, 24 h; % of positive control, neutral wells = 0. activation, % at 12.5 µM. 300,000 tested, 0.75% active. AID 588334;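 active = mean activation of at least 80% with every replicate also reaching 80%; inconclusive = mean reaches 80% but some replicate falls short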;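 also: 0% = neutral control wells and 100% = parthenolide positive control wells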
SMARCA2 act: activators of SMARCA2 function. MG213 cells, MMTV-luciferase reporter, dexamethasone, overnight. activation, % at 9.1 µM. 370,000 tested, 1% active. AID 652017; in the data active = activation above about 7.8%;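 also: 0% = vehicle wells and 100% = reference activator wells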
MLL AF4-AF9 inh: blocks AF4 peptide binding to human AF9. AID 651704. AlphaScreen, biotin-AF4 peptide binding to FLAG-AF9. inhibition, % at 10 µM. P42568. 350,000 tested, 0.47% active;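 active = every replicate reaching a set inhibition limit, whatever the replicate mean, cut at about 25% in these data; inconclusive = mean inhibition reaches that limit but some replicates miss it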;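 also: 0% = plate neutral control median and 100% = total signal loss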
The depositor's hits bear a star; ? = inconclusive; nt = no result given.

SMILES | Wnt act | FGF22 binding | esBAF inh | MITF act | SMARCA2 act | MLL AF4-AF9 inh
CCCC(=O)N=C1SC2CS(=O)(=O)CC2N1c1ccc(-c2nc3ccc(C)cc3s2)cc1 (stereo unspecified) | 33.7* | 0.0 | nt | 57.1 | 1.6 | -3.3
N/C(=N\O)c1ccc(NC(=O)c2cccs2)cc1 | 40.3* | nt | 21.9 | 53.3 | -1.4 | nt
COc1ccc(S(=O)(=O)Nc2ccc3c(c2)C(=O)N([C@@H](C)CO)C[C@@H](C)[C@@H](CN(C)C(=O)Cc2ccccc2)OCCCC[C@H](C)O3)cc1 | nt | 0.7 | 3.2 | nt | nt | -0.5
C[C@H](CO)N1C[C@H](C)[C@H](CN(C)C(=O)Cc2ccccn2)Oc2ncc(-c3cccc(C(=O)N(C)C)c3)cc2C1=O | nt | -0.3 | -0.7 | nt | nt | -2.1
COC(=O)[C@]12C[C@H](CC(=O)N3CCN(C(=O)c4ccco4)CC3)C(=O)N(Cc3ccc(Cl)cc3Cl)C1=C[C@H](COCc1ccccc1)O[C@@H]2C | nt | nt | nt | nt | -3.7 | nt
COc1ccccc1-c1cn(CC[C@H]2CC[C@H](NC(=O)Cc3ccccn3)[C@@H](CO)O2)nn1 | nt | -0.3 | 2.6 | nt | nt | 0.2
Cc1ccc(C(C)(C)NC(=O)C2CCC(=O)N(C3CCCCCC3)C2)cc1 (stereo unspecified) | -3.2 | 0.0 | 74.2* | 70.0 | 4.6 | -1.6
Cc1cc(C)n(/C(=C\N(C)C)C(=O)c2ccc(Cl)cc2)n1 | -0.4 | -0.1 | -1.8 | 8.9 | -0.8 | -0.7
C/C(=N\NC(=O)c1c[nH]c2ccccc12)c1ccc(C)o1 | 2.7 | nt | 7.3 | 0.9 | 2.8 | nt
CC(=O)Nc1cccc(-c2csc(Nc3ncccn3)n2)c1 | 44.1* | -0.1 | nt | nt | 2.3 | -1.6
CCCC(=O)N1CCC2(CC1)CN(C(=O)CN1CCOCC1)[C@H](CO)c1c2c2ccc(OC)cc2n1C | nt | 0.1 | nt | nt | nt | 2.2
Cc1ccc(C(=O)c2oc3ccccc3c2N)cc1 | nt | nt | 87.6* | 32.2 | 1.6 | nt
C[C@@H]1CN([C@@H](C)CO)C(=O)c2cc(NS(=O)(=O)c3cccs3)ccc2O[C@@H]1CN(C)C(=O)Nc1ccc(F)cc1 | nt | -0.3 | 4.3 | nt | nt | 47.1*
CC(=O)Nc1ccc(/C=N/Nc2nc3ccccc3s2)cc1 | 57.4* | 0.3 | -38.1 | 53.2 | 3.3 | 3.9
CCC(CC)C(=O)Nc1cccc(C(=O)Nc2nccs2)c1 | nt | nt | 0.1 | nt | 0.8 | nt
O=C(/C=C/Nc1ccccc1O)c1ccco1 | 52.3* | 0.6 | nt | 44.4 | 3.8 | 1.5
COc1ccc(C(=O)Nc2ccccc2C(N)=O)cc1 | nt | nt | 33.1 | 83.0* | 3.6 | nt
COc1ccc2cc(C(=O)OC(C)C)sc(=O)c2c1OC | nt | nt | 53.2* | 39.3 | 3.1 | nt
CCC(=O)N(Cc1cc2ccccc2[nH]c1=O)C(C)C | nt | nt | 2.2 | 2.0 | -0.4 | nt
C[C@@H]1CN([C@H](C)CO)C(=O)c2cccc(NC(=O)Nc3ccccc3)c2O[C@H]1CN(C)S(=O)(=O)c1ccccc1 | nt | -0.3 | 1.9 | nt | nt | -2.1
C/C=C/c1ccc([C@H]2[C@@H](CO)N(C(=O)CN(C)C)[C@@H]2CNC(=O)CC)cc1 | nt | nt | nt | nt | nt | 0.1
CCOc1ccc(NC(=O)Nc2ccc3nsnc3c2)cc1 | 0.0 | 0.2 | ? | 74.2 | -1.6 | -0.1
Cc1ccc2c(COC(=O)c3ccc(C)c(C)c3)cc(=O)oc2c1 | -1.8 | -0.2 | 45.6* | 48.4 | -1.6 | -0.3
O=C(C1CCCC1)N1CC2(C1)[C@H](c1ccccc1)[C@H](CO)N2CC1CCCC1 | nt | nt | nt | nt | nt | -1.8
c1ccc(-c2noc(C34CC5CC(CC(C5)C3)C4)n2)nc1 | nt | nt | 53.4* | 44.4 | 1.1 | nt
SMILES | Wnt act | FGF22 binding | esBAF inh | MITF act | SMARCA2 act | MLL AF4-AF9 inh
CCOc1ccc(/C=C2\CCc3ccccc3C2=O)cc1 | 10.2 | -0.1 | 34.7 | 94.9* | 2.7 | 0.7
O=C(/C=C/c1ccccc1Cl)NCCc1ccccc1 | -2.1 | 0.0 | 55.3* | 87.2* | nt | -1.2
COc1ccc(O)c(-c2cc(-c3cccc(Br)c3)n[nH]2)c1 | 15.1 | nt | 62.0* | 55.7 | 4.2 | nt
CCCNC(=O)C[C@H]1C[C@@H]2c3cc(NC(=O)CC4CC4)ccc3O[C@@H]2[C@H](CO)O1 | nt | -0.1 | -2.6 | nt | nt | -1.3
COC(=O)c1ccc(CN2CC(=O)N3[C@@H](CO)[C@@H](c4ccc(Br)cc4)[C@@H]3C2)cc1 | nt | -0.2 | nt | nt | nt | 3.4
O=c1[nH]c(Cc2ccc(F)cc2)nc2scc(-c3ccc(F)cc3)c12 | 2.7 | -0.1 | 47.0* | 6.8 | -4.0 | -5.1
Cc1ccc2nc(Cl)c(/C=N/Nc3ccc(C(=O)O)cc3)cc2c1 | 42.8* | 0.0 | 21.6 | 64.7 | 7.4 | 4.6
CC(C)NC(=O)Nc1ccc2c(c1)CC(=O)N([C@H](C)CO)C[C@H](C)[C@@H](CN(C)S(=O)(=O)c1cn(C)cn1)O2 | nt | 0.0 | -6.7 | nt | nt | -2.7

High-throughput results (PubChem)
